Data on 14 molecules can be found in PubChem BioAssay.

Experiment [1] addresses 6-phosphogluconate dehydrogenase, decarboxylating (Homo sapiens) (UniProt P52209). In words: 6PGD enzyme inhibitors, primary screen, biochemical, human, recombinant enzyme, NADPH absorbance (AID 1159550). The following applies: recombinant 6PGD, NADPH absorbance 341 nm; at 10 µM; stronger effect = higher value.
A short description of experiment [2]: differential killing of epithelial or mesenchymal cells, primary screen, imaging, PC-3E GFP, TEM4-18 mCherry, co-culture (AID 1345086;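 active means compounds killing one labelled cell type while sparing the other, by normalised counts and ratio limits, not self-fluorescent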;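 on all read-outs here: cells exposed to compound for 72 h before imaging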;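 on red/green cell ratio (normalised): normalised mesenchymal count divided by normalised epithelial count so high means epithelial killing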). The conditions noted are these: imaging cell counts, at 1 µM; for red/green cell ratio (normalised): actives lie on both sides, counts scaled to control wells, 1 = unselective.
Experiment [3] deals with Mitogen-activated protein kinase 7 (Homo sapiens) (UniProt Q13164). As to the kind of experiment: ERK5 transactivation activators in reporter cells, primary screen, cell-based, HTS (AID 1508626;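 active means luciferase signal above three times the same-plate solvent-only control wells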;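 further: luciferase driven by Gal4-ERK5 fusion binding five Gal4 sites before minimal TATA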). The conditions noted are these: HeLa Gal4-ERK5 transactivation, 18 h, at 5 µM, stronger effect = higher value.
The mark [4] stands for this setting: measured here: epithelial PC-3E GFP cell survival.
The mark [5] stands for this setting: measured here: mesenchymal TEM4-18 mCherry cell survival.

SMILES strings stand for the structures. Activity calls are given as the source filed them.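 How the source made its calls, unless noted: active means at least 20% inhibition of 6-phosphogluconate dehydrogenase activity; inactive means the rest.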

Chain of 6-phosphogluconate dehydrogenase, decarboxylating (Homo sapiens) (P52209 whole entry, looked up): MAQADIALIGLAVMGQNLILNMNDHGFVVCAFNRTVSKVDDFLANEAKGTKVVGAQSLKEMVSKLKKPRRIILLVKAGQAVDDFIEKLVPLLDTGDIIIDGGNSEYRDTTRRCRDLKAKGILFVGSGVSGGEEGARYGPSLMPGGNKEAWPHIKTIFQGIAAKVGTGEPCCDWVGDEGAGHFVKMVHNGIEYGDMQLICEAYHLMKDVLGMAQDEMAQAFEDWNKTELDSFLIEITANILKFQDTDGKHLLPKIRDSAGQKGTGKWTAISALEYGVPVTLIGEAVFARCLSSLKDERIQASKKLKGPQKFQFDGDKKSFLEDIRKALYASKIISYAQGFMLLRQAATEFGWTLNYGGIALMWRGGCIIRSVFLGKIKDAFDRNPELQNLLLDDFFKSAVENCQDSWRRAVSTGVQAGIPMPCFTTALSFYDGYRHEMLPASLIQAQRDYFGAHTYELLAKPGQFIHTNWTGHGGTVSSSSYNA
Chain of Mitogen-activated protein kinase 7 (Homo sapiens) (Q13164 whole entry, looked up, the tested form may be a part): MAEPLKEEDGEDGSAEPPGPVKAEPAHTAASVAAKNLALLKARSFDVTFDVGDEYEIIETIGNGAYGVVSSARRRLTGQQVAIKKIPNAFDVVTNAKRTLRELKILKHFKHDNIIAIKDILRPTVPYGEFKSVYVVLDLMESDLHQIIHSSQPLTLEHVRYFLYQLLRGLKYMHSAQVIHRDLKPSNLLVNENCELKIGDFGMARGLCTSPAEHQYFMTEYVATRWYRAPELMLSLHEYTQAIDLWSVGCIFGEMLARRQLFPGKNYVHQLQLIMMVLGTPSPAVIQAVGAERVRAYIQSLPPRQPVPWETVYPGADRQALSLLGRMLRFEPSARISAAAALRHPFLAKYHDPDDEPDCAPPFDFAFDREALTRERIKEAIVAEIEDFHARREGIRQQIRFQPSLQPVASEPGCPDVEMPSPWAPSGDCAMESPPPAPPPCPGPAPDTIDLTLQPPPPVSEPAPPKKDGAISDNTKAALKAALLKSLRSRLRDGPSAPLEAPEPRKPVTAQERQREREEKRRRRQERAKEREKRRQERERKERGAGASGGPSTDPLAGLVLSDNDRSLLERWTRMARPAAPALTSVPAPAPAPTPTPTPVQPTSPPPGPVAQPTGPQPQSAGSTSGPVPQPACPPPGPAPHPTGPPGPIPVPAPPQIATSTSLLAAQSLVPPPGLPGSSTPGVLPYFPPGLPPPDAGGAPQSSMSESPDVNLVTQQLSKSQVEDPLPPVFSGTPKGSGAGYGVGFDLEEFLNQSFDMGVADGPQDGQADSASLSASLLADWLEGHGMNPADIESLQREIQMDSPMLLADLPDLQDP

As for `COc1ccc2c(c1)O[C@@H]1COc3cc(OC)c(OC)cc3[C@@H]1C2=O`, in experiment [1], the inhibition (as a rule, the relative decrease from the control value, in per cent) was -2.95% (inactive). Also, the red/green cell ratio (normalised) in experiment [2] was 0.88 (inactive). In addition, the normalised cell number in experiment [2] (setting [4]) is 0.9; in experiment [2] (setting [5]) it was 0.79. Moreover, in experiment [3], the luciferase signal was 68 AU (inactive).
For the molecule `CC1=C2C(O)C(=O)OC3CC4C(C)(C)C(=O)C=C[C@]4(C)C(CC1)[C@]23C` (stereo not given in full), the inhibition in experiment [1] was -6.52% (inactive). In experiment [2], the red/green cell ratio (normalised) was 1.05 (inactive). For the same molecule, the normalised cell number in experiment [2] (setting [4]) stood at 0.98; in experiment [2] (setting [5]) it was 1.02. For the same molecule, the luciferase signal in experiment [3] was 144 AU (active).
For `COc1ccc(-c2cc(=O)c3c(OC(C)=O)cc(OC(C)=O)cc3o2)cc1` the same measures were -1.6% (inactive), 0.89 (inactive), 1.06, 0.95 and 60 AU (inactive).
In the same order, the values of `C=C1[C@H]2CC[C@@]3(C)[C@H](c4ccoc4)OC(=O)C[C@]13O[C@H]1C[C@H](O)C(C)(C)[C@H](CC(=O)OC)[C@]12C` are -1.87% (inactive), 1.12 (inactive), 0.91, 1.02 and 8 AU (inactive).
For `COc1cc(O)c2c(=O)cc(C)oc2c1CC=C(C)C` the same measures were 12.4% (inactive), 1.22 (inactive), 0.96, 1.17 and 36 AU (inactive).
Take `CCOC(=O)c1c(C)cc(O)c(C=O)c1O`: the inhibition in experiment [1] was -5.47% (inactive). Also, the red/green cell ratio (normalised) in experiment [2] is 0.95 (inactive). Further, the normalised cell number in experiment [2] (setting [4]) turned out to be 0.99; in experiment [2] (setting [5]), 0.94. Also, the luciferase signal in experiment [3] was 56 AU (inactive).
`O=C(O)C1=C[C@@H](O)[C@@H](O)[C@H](O)C1`: the inhibition in experiment [1] was 9.48% (inactive). In experiment [2], the red/green cell ratio (normalised) was 1.05 (inactive). Further, the figures for the normalised cell number in experiment [2] (setting [4]) and in experiment [2] (setting [5]) were 0.91 and 0.95, respectively. Moreover, the luciferase signal in experiment [3] is 88 AU (inactive).
In the same order, the values of `CCC(C(=O)O)c1ccccc1` (stereo not given) are -10% (inactive), 1.07 (inactive), 1.08, 1.15 and 76 AU (inactive).
On to `COc1c2ccoc2c(OC)c2oc(=O)ccc12`, for which the inhibition in experiment [1] was 6.1% (inactive). In experiment [2], the red/green cell ratio (normalised) was 1.06 (inactive). Besides, the normalised cell number in experiment [2] (setting [4]) was determined as 1.03; in experiment [2] (setting [5]) it was 1.09. Moreover, the luciferase signal in experiment [3] is 432 AU (active).
As for `COC(=O)[C@@H]1OC(=O)C2OC23[C@@]1(C)CCC1[C@]2(C)C(C[C@@H](O)[C@]13C)C(C)(C)[C@H](OC(C)=O)C[C@@H]2OC(C)=O` (stereo not given in full), the inhibition in experiment [1] was -0.817% (inactive). In experiment [2], the red/green cell ratio (normalised) was 0.93 (inactive). The normalised cell number was found to be 1.09 in experiment [2] (setting [4]) and 1.02 in experiment [2] (setting [5]). Moreover, the luciferase signal in experiment [3] is 64 AU (inactive).
For `C=C1C2CC[C@@]3(C)[C@H](c4ccoc4)OC(=O)C[C@]13O[C@H]1CC(=O)C(C)(C)[C@H](C(O)C(=O)OC)[C@@]21C` (stereo not given in full) the same measures were -4.16% (inactive), 0.98 (inactive), 0.75, 0.74 and 28 AU (inactive).
In the same order, the values of `COc1ccc(C(=O)/C=C/c2ccccc2)cc1` are 8.83% (inactive), 1.17 (inactive), 0.89, 1.04 and 88 AU (inactive).
In the same order, the values of `C=C1CCC(C2CC(=O)OC2=O)C(=O)CCC2C1CC2(C)C` (stereo not given) are 13.1% (inactive), 0.84 (inactive), 1.27, 1.06 and 144 AU (inactive).
As for `COC(=O)c1c(OC)cc2c(c1C)Oc1c(Cl)c(O)c(Cl)c(C)c1C(=O)O2`, the inhibition in experiment [1] was -6.18% (inactive). Further, the red/green cell ratio (normalised) in experiment [2] was 1.02 (inactive). For the same molecule, the results for the normalised cell number in experiment [2] (setting [4]) and in experiment [2] (setting [5]) were 1.07 and 1.1, respectively. Besides, the luciferase signal in experiment [3] was 56 AU (inactive).
